Screening data deposited in PubChem by National Center for Advancing Translational Sciences (NCATS).
In the library only some 12% were active in any assay of this set; here they are far more common.
HCV inhibitor – blocks hepatitis C virus; Huh7.5.1 HCVcc-Cre infection, luciferase reporter, 44 h; Potency, µM (titrated, usually from 41.8 µM), for inactives: at the highest dose activity change, negative = inhibition, usual class: inhibitors; hit rate 3.4% among 340,000; AID 651820; also: % is scaled to controls: 0 for no effect and ±100 for the full control effect
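A cell-based infection assay in which seeded cells (1,000 per well) receive test compound after 4 h, are inoculated with HCVcc-Cre at approximately 0.5 moi, and are incubated 44 h before luminescence detection.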
AMA1-RON2 inh – inhibitors of Plasmodium falciparum AMA1-RON2 interaction; AlphaScreen AMA1-biotinylated RON2 peptide binding; Potency, µM (titrated, usually from 58.2 µM), inactives show top-dose activity change, negative = inhibition, most hits filed as inhibitors; hit rate 0.2% among 360,000; AID 720542;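 also: 0% = vehicle wells and -100% = peptide control; nearly all actives have a fitted effect of over 45% in size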
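AMA1 (3D7) with his tag at 25 nM final met compounds first, then biotinylated RON2 peptide at 25 nM; detection used donor plus acceptor beads, 10 µg/mL apiece, read by AlphaScreen after 30 min at room temperature.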
NS1 function inh – influenza NS1 inhibition | Potency, µM (highest dose often 46.1 µM), without a hit: at the highest dose activity, positive = more growth | hit rate 0.4% among 270,000 | AID 2326; calls by dose curve; also: actives are rising curves; nearly all actives have a fitted effect of over 50% in size
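In this qHTS, NS1 from influenza A is expressed in budding yeast, where it slows growth. Cells are switched from glucose to 2% galactose medium (pH 6.0, -URA), treated with compound, and growth recovery is read at OD600.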
Pf growth 48h – P. falciparum growth inhibition at 48 hours (one generation); hit rate 5.9% among 310,000; P. falciparum luciferase growth in erythrocytes, 48 h; Potency, µM (doses to about 28.7 µM), without a hit: at the highest dose activity change, negative = inhibition, hits mostly inhibitors; also: % is scaled to controls: 0 for no effect and ±100 for the full control effect
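Firefly luciferase activity from engineered P. falciparum reports growth; inhibitors lower the luminescent signal. Cultures contained 2% hematocrit erythrocytes at 0.1% final parasitemia.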
Pf growth 96h – P. falciparum growth inhibition at 96 hour, primary screen for plastid delayed-death inhibitors; P. falciparum luciferase reporter growth, 96 h; AID 504834; Potency, µM (titrated, usually from 28.7 µM), for the others: top-dose activity change, negative = inhibition, actives largely listed as inhibitors; hit rate 6.9% among 320,000; also: % is scaled to controls: 0 for no effect and ±100 for the full control effect
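Two parasite generations (96 h, 37 C, 5% CO2) of compound exposure in infected erythrocytes (0.05% parasitemia, 2% hematocrit). Luciferase-reporter P. falciparum; decreased luminescence indicates inhibited growth, aimed at apicoplast-acting delayed death.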
SARS PLP yeast – inhibitors of SARS-CoV papain-like protease in yeast. S. cerevisiae expressing SARS-CoV PLpro, growth rescue. Potency, µM (series often up to 32.9 µM), without a hit: at the highest dose activity, positive = growth rescue, actives largely listed as activators. hit rate 0.19% among 330,000. AID 485353; calls by dose curve; also: 0% is about no effect; nearly all actives have a fitted effect of over 55% in size
Active calls of the source: *; ? = inconclusive; / = not tested or not shown; ! = a repeat was not active; [ ] = another dose, or the depositor's remark. Unless noted, calls follow the shape of the dose curve; as a rule, active = well fitted curve in the direction sought with a large enough effect; inconclusive = small, poorly fitted or top-dose-only effect, or another doubt; inactive = no such curve, though single readings can be large; an effect the other way counts as inactive or inconclusive. Potency is read from the fitted curve at half-maximal effect.

SMILES	HCV inhibitor	AMA1-RON2 inh	NS1 function inh	Pf growth 48h	Pf growth 96h	SARS PLP yeast
COc1ccc2[nH]c(C)c(C(=O)CN3CCN(C(=O)c4ccco4)CC3)c2c1	-1%	-2%	9%	?	/	0%
Cc1ccc(Oc2c(CO)c(-c3ccccc3)nn2C)cc1	-27%	-6%	-2%	-21%	-4%	-4%
Cc1cc(=O)oc2c1ccc1oc(/C(=N/O)c3ccccc3)c(C)c12	6.3µM*	-21%	-48%	1.7µM*	/	-3%
COc1ccc(C(=O)N2CCN(CC(=O)N3CCOCC3)CC2)cc1	-56%	22%	7%	18%	4.7µM*!	4%
COc1ccc(-c2cc(C(F)(F)F)nc(N3CCN(c4ccc(F)cc4)CC3)n2)cc1OC	-10%	3%	0%	/	/	20%
CNC(=O)c1ccsc1NC(=O)CS(=O)(=O)c1ccc(Cl)cc1	11%	12%	25%	7%	?	6%
CC(C)c1ccc(NC(=S)NNC(=O)c2cccs2)cc1	12%	87%	6%	20%	-11%[1.15 µM]	0%
COC(=O)c1cc2c(-c3ccccc3)cc3ccccn3c-2c1C(=O)OC	1.8µM*	18µM*	23%	/	3.7µM*	3%
Cc1ccc2c(c1)C1(C(=O)N2)N2CCCC2C(C(=O)c2ccc3ccccc3c2)C12C(=O)Nc1ccccc12 (configuration not stated)	-25%	-14%	11%	/	/	0%
COc1ccccc1N(Cc1cc(=O)[nH]c2ccccc12)C(=O)c1ccc([N+](=O)[O-])cc1	-5%	-1%	9%	?	?	0%
Cc1cc(NCC2CCCO2)n2c(nc3ccccc32)c1C#N (configuration not stated)	-24%	-5%	1%	?	?	/
CC1C(=O)N2CCCc3cc(NC(=O)C(=O)NCCc4ccc(F)cc4)cc1c32 (configuration not stated)	11µM*	8%	/	?	?	-1%
CCN(CC)C(=O)CSc1nc(-c2cccs2)cc(-c2cccs2)c1C#N	2.5µM*	-4%	?	8.3µM*	?	7%
Cc1ccc(Oc2nc(-c3ccccc3)ncc2S(C)(=O)=O)cc1	3%	-2%	12%	6%	-5%	-1%
Cc1cc(C)c(C)c(OCCNCc2ccccc2)c1	?	-3%	0%	-20%	12µM*	-9%
NCCCn1c(C(=O)c2cc(Cl)c(N)c(Cl)c2)c2ccccc2[n+]1[O-]	?	5%	/	?	?	3%
CCOc1ccc2nc(NC(=O)C3CCN(c4cnccn4)CC3)sc2c1	?	-16%	-1%	9.3µM*	28%	-4%
C=CCn1c(O)c(N=NC(=S)Nc2ccc(OC)c(Cl)c2)c2ccccc21	?	2%	3%	3.7µM*	-19%	-20%
Cc1ccc(S(=O)(=O)N(C)C)cc1NC(=O)CCc1ccccc1	-1%	7%	0%	22%	32%	0%
COc1ccc(OC)c(-c2cc(C(=O)N/N=C(\C)c3cccnc3)c3ccccc3n2)c1	-11%	43%	-3%	1.5µM*	-103%	-3%
O=C(c1cc(-c2ccc(F)cc2)on1)N1CCCCCC1	2%	8%	5%	174%	15µM*	2%
COc1ccc(NC(=O)CN(C)C(=O)C(C)Oc2ccc(Br)cc2)cc1 (configuration not stated)	-15%	16%	/	10%	-6%	-1%
Cc1ccc(-n2cc(CN3CCC(O)(c4ccccn4)CC3)c(-c3ccc(F)cc3)n2)cc1	?	-4%	8%	4.7µM*	2.3µM*	-1%
CCC(=O)Nc1nc(NCc2ccccc2OC)n(-c2ccccc2)n1	7%	-3%	4%	20%	26%	-1%
O=C(CNC(=S)N(Cc1ccccc1F)C1CCCCC1)NCC1CCCO1 (configuration not stated)	-13%	-4%	/	?	11%	0%
Cc1cccc(COCC(Cc2ccccc2)N2CCN(C(=O)c3cccc(C)c3)CCC2=O)c1 (configuration not stated)	-9%[8.37 µM]	4%	-14%	13µM*	?	6%
Cc1noc2ncnc(Sc3ccc(Br)cc3)c12	32µM*	12%	-4%	?	?	0%
